Experimental data published in the supplement of paper PMC10849652.
Targets with a hit are over-represented here; the source holds about 7,900 in all. About 0.6% of all pairs of compound and target were hits.

Key:
Test in all cases: log2 fold change, soluble protein after heating vs DMSO (PISA); higher = thermal stabilisation; K562 cells, 10 uM, 30 min; active = over 0.2 and 3.5 SD of the protein, either way, in both replicates (recomputed)
saracatinib = compound: CN1CCN(CCOc2cc(OC3CCOCC3)c3c(Nc4c(Cl)ccc5c4OCO5)ncnc3c2)CC1 [saracatinib]
Procedure, shortened: (§1)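 For each measurement, 10 μM compound was applied for 30 min to K562 cells at 2×10^6 cells/mL. Aliquots were heated for 3 min across 48°C-58°C, pooled, and extracted in PBS with 0.5% NP-40 at 4°C; the supernatant after 21,000xg for 90 min was soluble protein. This was quantified by TMTpro 16plex LC-MS/MS with channel sums equalised, and thermal stability was reported relative to control samples from duplicates, on a log2 fold-change scale.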

sotrastaurin = compound: CN1CCN(c2nc(C3=C(c4c[nH]c5ccccc45)C(=O)NC3=O)c3ccccc3n2)CC1 [sotrastaurin]
Procedure, shortened: as §1

alvocidib = compound: CN1CC[C@H](c2c(O)cc(O)c3c(=O)cc(-c4ccccc4Cl)oc23)[C@H](O)C1 [alvocidib]
Procedure, shortened: as §1

Tubastatin A = compound: CN1CCc2c(c3ccccc3n2Cc2ccc(C(=O)NO)cc2)C1 [Tubastatin A]
Procedure, shortened: as §1

[1] = compound: CNC(=O)C1=CC=CC=C1NC2=NC(=NC=C2Cl)NC3=C(C=C(C=C3)N4CCOCC4)OC
Procedure, shortened: as §1

defactinib = compound: CNC(=O)c1ccc(Nc2ncc(C(F)(F)F)c(NCc3nccnc3N(C)S(C)(=O)=O)n2)cc1 [defactinib]
Procedure, shortened: as §1

rucaparib = compound: CNCc1ccc(-c2[nH]c3cc(F)cc4c3c2CCNC4=O)cc1 [rucaparib]
Procedure, shortened: as §1

[2] = compound: CNc1nc(-c2ccc3c(N)n[nH]c3c2)cc(N2C[C@@H](C(=O)NC3CCCCC3)CC[C@H]2C)n1
Procedure, shortened: as §1

encorafenib = compound: COC(=O)N[C@@H](C)CNc1nccc(-c2cn(C(C)C)nc2-c2cc(Cl)cc(NS(C)(=O)=O)c2F)n1 [encorafenib]
Procedure, shortened: as §1

[3] = compound: COC(=O)[C@H](CCSC)NC(=O)C1=C(C=C(C=C1)NC[C@H](CS)N)C2=CC=CC=C2
Procedure, shortened: as §1

[4] = compound: COC1=CC=C(C=C1)CN2C=CC3=C2C=C(C=C3)C(=O)NO
Procedure, shortened: as §1

filanesib = compound: CON(C)C(=O)N1N=C(c2cc(F)ccc2F)S[C@@]1(CCCN)c1ccccc1 [filanesib]
Procedure, shortened: as §1

zotarolimus = compound: CO[C@H]1C[C@@H]2CC[C@@H](C)[C@@](O)(O2)C(=O)C(=O)N2CCCC[C@H]2C(=O)O[C@H]([C@H](C)C[C@@H]2CC[C@H](n3cnnn3)[C@H](OC)C2)CC(=O)[C@H](C)/C=C(\C)[C@@H](O)[C@@H](OC)C(=O)[C@H](C)C[C@H](C)/C=C/C=C/C=C/1C [zotarolimus]
Procedure, shortened: as §1

idasanutlin = compound: COc1cc(C(=O)O)ccc1NC(=O)[C@@H]1N[C@@H](CC(C)(C)C)[C@](C#N)(c2ccc(Cl)cc2F)[C@H]1c1cccc(Cl)c1F [idasanutlin]
Procedure, shortened: as §1

alisertib = compound: COc1cc(Nc2ncc3c(n2)-c2ccc(Cl)cc2C(c2c(F)cccc2OC)=NC3)ccc1C(=O)O [alisertib]
Procedure, shortened: as §1

[5] = compound: COc1cc2nc(-c3cc(F)ccc3O)nc(N[C@@H]3CNC[C@H]3C(C)(C)O)c2cc1OC
Procedure, shortened: as §1

gefitinib = compound: COc1cc2ncnc(Nc3ccc(F)c(Cl)c3)c2cc1OCCCN1CCOCC1 [gefitinib]
Procedure, shortened: as §1

[6] = compound: COc1cccc2cc(-c3nc([C@H]4CC[C@H](C(=O)O)CC4)n4ncnc(N)c34)[nH]c12
Procedure, shortened: as §1

lapatinib = compound: CS(=O)(=O)CCNCc1ccc(-c2ccc3ncnc(Nc4ccc(OCc5cccc(F)c5)c(Cl)c4)c3c2)o1 [lapatinib]
Procedure, shortened: as §1

pictilisib = compound: CS(=O)(=O)N1CCN(Cc2cc3nc(-c4cccc5[nH]ncc45)nc(N4CCOCC4)c3s2)CC1 [pictilisib]
Procedure, shortened: as §1

Measured: log2 fold change

ACAD9 (UniProt Q9H845)
Chain of UniProt Q9H845 (Q9H845 whole entry, looked up): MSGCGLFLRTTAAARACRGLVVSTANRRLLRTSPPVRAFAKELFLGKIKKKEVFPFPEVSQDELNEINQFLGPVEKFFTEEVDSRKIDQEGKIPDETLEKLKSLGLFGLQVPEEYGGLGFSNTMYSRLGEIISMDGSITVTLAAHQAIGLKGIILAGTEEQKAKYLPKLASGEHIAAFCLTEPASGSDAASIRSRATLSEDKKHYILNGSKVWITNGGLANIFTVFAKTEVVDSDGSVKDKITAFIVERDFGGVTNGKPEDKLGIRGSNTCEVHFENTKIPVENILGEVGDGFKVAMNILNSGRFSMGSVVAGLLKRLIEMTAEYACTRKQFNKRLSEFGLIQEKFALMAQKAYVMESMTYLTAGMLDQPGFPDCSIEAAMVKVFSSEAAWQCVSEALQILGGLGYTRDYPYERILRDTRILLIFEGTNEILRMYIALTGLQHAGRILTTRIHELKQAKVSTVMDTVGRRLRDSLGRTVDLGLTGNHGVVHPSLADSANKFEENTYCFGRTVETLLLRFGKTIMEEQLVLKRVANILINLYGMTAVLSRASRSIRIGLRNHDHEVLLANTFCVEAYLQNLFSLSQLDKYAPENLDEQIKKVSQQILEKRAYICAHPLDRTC
inactive: saracatinib 0.008 | sotrastaurin 0.004 | alvocidib -0.012 | Tubastatin A -0.041 | [1] -0.001 | defactinib -0.026 | rucaparib -0.038 | [2] -0.025 | encorafenib -0.004 | [3] -0.015 | [4] -0.005 | filanesib -0.069 | zotarolimus -0.017 | idasanutlin 0.017 | alisertib -0.012 | [5] 0.03 | gefitinib 0.016 | [6] 0.083 | lapatinib -0.015 | pictilisib 0.082

ATP7B (UniProt P35670)
Chain of UniProt P35670 (P35670 whole entry, looked up): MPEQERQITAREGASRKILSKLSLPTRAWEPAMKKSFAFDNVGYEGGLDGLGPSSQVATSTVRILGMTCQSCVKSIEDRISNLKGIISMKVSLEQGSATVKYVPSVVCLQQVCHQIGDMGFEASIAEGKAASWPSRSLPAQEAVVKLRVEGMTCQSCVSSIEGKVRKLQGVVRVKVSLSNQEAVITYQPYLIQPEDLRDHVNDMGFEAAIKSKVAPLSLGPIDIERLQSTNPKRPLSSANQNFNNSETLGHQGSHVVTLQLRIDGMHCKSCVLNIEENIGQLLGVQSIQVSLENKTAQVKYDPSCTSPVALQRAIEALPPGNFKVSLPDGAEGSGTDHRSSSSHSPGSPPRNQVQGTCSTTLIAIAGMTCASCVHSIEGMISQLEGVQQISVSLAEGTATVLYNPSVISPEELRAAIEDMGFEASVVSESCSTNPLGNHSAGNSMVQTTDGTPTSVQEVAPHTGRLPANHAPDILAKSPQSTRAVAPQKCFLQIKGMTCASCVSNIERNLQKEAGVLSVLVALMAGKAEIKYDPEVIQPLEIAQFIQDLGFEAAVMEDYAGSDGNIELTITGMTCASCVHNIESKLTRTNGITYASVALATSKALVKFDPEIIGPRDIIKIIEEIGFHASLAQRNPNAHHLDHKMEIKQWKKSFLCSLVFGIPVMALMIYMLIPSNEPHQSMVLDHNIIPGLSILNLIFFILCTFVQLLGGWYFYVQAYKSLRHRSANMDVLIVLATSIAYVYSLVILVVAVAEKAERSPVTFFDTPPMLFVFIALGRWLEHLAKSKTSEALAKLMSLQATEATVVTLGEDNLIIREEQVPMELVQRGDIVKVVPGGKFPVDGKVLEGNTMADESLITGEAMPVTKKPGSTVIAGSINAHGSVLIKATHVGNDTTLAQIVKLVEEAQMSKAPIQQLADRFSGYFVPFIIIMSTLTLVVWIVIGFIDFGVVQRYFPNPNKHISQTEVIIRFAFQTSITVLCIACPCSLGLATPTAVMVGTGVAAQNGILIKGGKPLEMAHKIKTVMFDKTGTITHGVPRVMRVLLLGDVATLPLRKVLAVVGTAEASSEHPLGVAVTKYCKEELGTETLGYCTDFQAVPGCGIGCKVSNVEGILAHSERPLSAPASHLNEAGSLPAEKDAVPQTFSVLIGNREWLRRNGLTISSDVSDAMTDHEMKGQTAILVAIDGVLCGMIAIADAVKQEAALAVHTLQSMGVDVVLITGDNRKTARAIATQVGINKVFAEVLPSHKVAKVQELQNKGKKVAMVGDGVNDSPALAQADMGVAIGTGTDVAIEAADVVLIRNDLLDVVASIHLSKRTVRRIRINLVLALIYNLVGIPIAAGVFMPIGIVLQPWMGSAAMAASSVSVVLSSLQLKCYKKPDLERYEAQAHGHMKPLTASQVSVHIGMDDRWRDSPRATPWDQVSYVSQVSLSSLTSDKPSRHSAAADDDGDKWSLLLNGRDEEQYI
active: idasanutlin -0.233
inactive: saracatinib 0.069 | sotrastaurin 0.005 | alvocidib -0.085 | Tubastatin A 0.01 | [1] -0.019 | defactinib -0.011 | rucaparib -0.044 | [2] 0.005 | encorafenib 0.052 | [3] -0.021 | [4] -0.02 | filanesib 0.087 | zotarolimus -0.075 | alisertib -0.02 | [5] -0.011 | gefitinib 0.028 | [6] 0.026 | lapatinib 0.061 | pictilisib 0.061

ANP32E (UniProt Q9BTT0)
Chain of UniProt Q9BTT0 (Q9BTT0 whole entry, looked up): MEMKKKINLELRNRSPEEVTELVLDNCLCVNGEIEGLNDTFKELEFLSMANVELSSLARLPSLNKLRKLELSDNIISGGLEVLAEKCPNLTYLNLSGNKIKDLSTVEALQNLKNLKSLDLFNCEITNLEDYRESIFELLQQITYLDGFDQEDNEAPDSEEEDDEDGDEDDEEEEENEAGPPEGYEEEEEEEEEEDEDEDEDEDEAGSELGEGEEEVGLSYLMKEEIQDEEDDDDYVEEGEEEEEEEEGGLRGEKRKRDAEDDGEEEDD
inactive: saracatinib 0.006 | sotrastaurin -0.105 | alvocidib -0.109 | Tubastatin A 0.052 | [1] 0.041 | defactinib -0.239 | rucaparib -0.108 | [2] -0.06 | encorafenib 0.159 | [3] -0.022 | [4] 0.027 | filanesib 0.011 | zotarolimus 0.066 | idasanutlin 0.061 | alisertib 0.045 | [5] -0.039 | gefitinib 0.021 | [6] -0.027 | lapatinib -0.011 | pictilisib 0.06

ADH5 (UniProt P11766)
Chain of UniProt P11766 (P11766 whole entry, looked up): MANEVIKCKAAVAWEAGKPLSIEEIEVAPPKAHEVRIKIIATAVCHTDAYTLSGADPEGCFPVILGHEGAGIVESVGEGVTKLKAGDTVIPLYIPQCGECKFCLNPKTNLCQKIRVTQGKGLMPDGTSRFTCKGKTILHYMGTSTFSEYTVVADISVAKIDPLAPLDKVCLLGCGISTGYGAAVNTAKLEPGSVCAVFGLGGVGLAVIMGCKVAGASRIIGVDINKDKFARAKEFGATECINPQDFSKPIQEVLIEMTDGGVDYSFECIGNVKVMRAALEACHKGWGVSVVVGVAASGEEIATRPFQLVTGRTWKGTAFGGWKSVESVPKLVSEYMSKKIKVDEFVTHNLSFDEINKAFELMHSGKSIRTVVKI
inactive: saracatinib 0.04 | sotrastaurin 0.03 | alvocidib 0.011 | Tubastatin A -0.025 | [1] -0.025 | defactinib -0.014 | rucaparib -0.066 | [2] -0.025 | encorafenib -0.006 | [3] 0.002 | [4] -0.002 | filanesib -0.053 | zotarolimus 0.008 | idasanutlin -0.037 | alisertib -0.039 | [5] 0.011 | gefitinib -0.007 | [6] 0.058 | lapatinib -0.03 | pictilisib 0

ACP1 isoform 2 (UniProt P24666)
Chain of UniProt P24666 (P24666 whole entry, looked up): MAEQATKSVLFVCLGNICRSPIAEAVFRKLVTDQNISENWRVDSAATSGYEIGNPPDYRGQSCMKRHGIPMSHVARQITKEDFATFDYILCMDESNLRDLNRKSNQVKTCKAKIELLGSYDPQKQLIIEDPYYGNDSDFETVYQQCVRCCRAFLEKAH
inactive: saracatinib -0.175 | sotrastaurin -0.11 | alvocidib 0.013 | Tubastatin A 0.111 | [1] 0.038 | defactinib -0.047 | rucaparib 0.019 | [2] 0.059 | encorafenib 0.064 | [3] 0.024 | [4] 0.029 | filanesib 0.095 | zotarolimus 0.009 | idasanutlin 0.028 | alisertib 0.094 | [5] 0.036 | gefitinib 0.045 | [6] -0.077 | lapatinib 0.014 | pictilisib 0.055

AGPS (UniProt O00116)
Chain of UniProt O00116 (O00116 whole entry, looked up): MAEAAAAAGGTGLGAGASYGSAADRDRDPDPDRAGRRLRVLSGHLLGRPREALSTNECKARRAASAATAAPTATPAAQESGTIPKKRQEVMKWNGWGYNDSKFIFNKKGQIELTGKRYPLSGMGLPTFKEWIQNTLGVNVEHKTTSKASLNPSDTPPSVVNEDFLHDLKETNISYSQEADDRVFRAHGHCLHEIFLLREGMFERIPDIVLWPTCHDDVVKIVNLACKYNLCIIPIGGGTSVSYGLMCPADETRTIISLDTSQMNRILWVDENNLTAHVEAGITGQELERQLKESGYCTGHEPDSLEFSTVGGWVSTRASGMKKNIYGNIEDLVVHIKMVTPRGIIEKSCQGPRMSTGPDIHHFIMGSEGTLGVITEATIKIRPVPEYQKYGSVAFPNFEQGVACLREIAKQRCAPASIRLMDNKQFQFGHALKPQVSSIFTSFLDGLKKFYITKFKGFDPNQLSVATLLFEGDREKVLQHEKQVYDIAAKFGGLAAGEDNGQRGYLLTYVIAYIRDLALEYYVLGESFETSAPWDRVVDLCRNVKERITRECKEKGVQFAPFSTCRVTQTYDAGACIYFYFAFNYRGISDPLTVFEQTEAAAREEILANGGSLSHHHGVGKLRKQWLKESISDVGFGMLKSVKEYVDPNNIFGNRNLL
inactive: saracatinib -0.01 | sotrastaurin 0.018 | alvocidib -0.058 | Tubastatin A -0.011 | [1] 0.032 | defactinib -0.039 | rucaparib -0.017 | [2] 0.047 | encorafenib 0.009 | [3] -0.042 | [4] 0.074 | filanesib -0.145 | zotarolimus 0.05 | idasanutlin -0.037 | alisertib -0.03 | [5] -0.044 | gefitinib 0.069 | [6] 0.048 | lapatinib 0.018 | pictilisib -0.003

APLP2 (UniProt Q06481)
Chain of UniProt Q06481 (Q06481 whole entry, looked up): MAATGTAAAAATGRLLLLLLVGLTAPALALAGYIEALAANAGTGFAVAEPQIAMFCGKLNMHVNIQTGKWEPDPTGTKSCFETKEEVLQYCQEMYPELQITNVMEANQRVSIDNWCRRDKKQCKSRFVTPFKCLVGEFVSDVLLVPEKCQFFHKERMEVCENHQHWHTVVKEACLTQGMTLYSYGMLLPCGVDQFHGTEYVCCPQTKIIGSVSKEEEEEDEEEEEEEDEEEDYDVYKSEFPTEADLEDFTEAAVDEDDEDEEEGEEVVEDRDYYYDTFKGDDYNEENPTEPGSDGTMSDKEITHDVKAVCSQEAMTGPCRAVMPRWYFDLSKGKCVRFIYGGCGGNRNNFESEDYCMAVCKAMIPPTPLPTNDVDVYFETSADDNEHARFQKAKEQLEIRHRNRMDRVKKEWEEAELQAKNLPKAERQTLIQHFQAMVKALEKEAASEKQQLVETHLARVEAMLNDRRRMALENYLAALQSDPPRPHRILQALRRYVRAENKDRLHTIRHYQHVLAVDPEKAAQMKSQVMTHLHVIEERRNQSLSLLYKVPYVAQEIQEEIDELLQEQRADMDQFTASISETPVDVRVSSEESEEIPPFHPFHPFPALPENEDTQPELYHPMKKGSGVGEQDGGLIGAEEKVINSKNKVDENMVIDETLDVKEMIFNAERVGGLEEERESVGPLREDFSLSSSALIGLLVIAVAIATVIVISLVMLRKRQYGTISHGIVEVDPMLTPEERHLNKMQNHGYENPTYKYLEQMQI
inactive: saracatinib 0.072 | sotrastaurin 0.094 | alvocidib 0.011 | Tubastatin A 0.014 | [1] 0.009 | defactinib -0.055 | rucaparib -0.082 | [2] -0.051 | encorafenib 0.02 | [3] 0.051 | [4] 0.036 | zotarolimus 0.002 | idasanutlin 0.058 | alisertib -0.039 | [5] 0.038 | gefitinib 0.106 | [6] -0.04 | lapatinib 0.09 | pictilisib 0.091
active: filanesib 0.219

ATP13A2 (UniProt Q9NQ11)
inactive: saracatinib 0.061 | sotrastaurin 0.036 | alvocidib 0.023 | Tubastatin A 0.026 | [1] 0.015 | defactinib -0.116 | rucaparib 0 | [2] 0.039 | encorafenib -0.027 | [3] 0.026 | [4] 0.053 | filanesib -0.134 | zotarolimus 0.023 | idasanutlin 0.027 | alisertib -0.143 | [5] 0.019 | gefitinib -0.005 | [6] 0.053 | lapatinib -0.005 | pictilisib 0.066

BAIAP2 (UniProt Q9UQB8)
Chain of UniProt Q9UQB8 (Q9UQB8 whole entry, looked up): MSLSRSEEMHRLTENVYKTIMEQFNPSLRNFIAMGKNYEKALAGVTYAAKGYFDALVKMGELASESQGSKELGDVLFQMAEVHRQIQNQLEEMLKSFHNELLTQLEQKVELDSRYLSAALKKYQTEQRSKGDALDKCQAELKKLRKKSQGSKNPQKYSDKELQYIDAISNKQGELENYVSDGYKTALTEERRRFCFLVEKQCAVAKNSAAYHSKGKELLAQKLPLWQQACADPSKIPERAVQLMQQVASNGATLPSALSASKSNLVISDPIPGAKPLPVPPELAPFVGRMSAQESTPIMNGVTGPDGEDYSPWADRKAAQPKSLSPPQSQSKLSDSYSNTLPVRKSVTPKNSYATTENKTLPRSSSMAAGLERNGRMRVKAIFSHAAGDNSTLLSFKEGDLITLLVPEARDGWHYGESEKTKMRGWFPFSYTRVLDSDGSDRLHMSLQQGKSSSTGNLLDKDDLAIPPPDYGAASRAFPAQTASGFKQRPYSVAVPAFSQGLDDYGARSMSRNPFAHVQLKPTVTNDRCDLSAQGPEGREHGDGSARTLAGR
inactive: saracatinib 0.009 | sotrastaurin -0.016 | alvocidib -0.017 | Tubastatin A 0.036 | [1] -0.103 | defactinib -0.097 | rucaparib 0.014 | [2] -0.017 | encorafenib 0.006 | [3] -0.022 | [4] 0.014 | filanesib -0.029 | zotarolimus -0.016 | idasanutlin -0.003 | alisertib 0.008 | [5] -0.131 | gefitinib -0.026 | [6] -0.024 | lapatinib 0.036 | pictilisib 0
